Assay outcomes (PubChem BioAssay)
Cruzain inh Det: cruzain (T. cruzi) inhibition with detergent | P25779 | AID 1478 | purified cruzain, Z-FR-AMC fluorescence, 0.01% Triton | Potency, µM, without a hit: max response, negative = inhibition, most hits filed as inhibitors | actives 0.43% (n = 200,000);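 also: plate controls were neutral wells for no effect and buffer without enzyme for full effect; nearly all actives have a fitted effect of over 40% in size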
Target sequence (P25779 123-467 limits assumed): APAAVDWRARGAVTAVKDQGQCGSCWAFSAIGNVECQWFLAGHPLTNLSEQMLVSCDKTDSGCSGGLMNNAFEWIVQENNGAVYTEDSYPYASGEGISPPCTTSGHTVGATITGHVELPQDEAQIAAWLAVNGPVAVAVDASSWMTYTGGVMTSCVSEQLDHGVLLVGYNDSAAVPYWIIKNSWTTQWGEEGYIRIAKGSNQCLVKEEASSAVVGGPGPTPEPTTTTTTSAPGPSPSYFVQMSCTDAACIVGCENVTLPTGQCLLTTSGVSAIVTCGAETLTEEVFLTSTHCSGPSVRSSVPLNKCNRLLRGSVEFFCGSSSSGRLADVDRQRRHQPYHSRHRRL
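Cysteine protease activity tested under reducing, mildly acidic conditions (100 mM sodium acetate pH 5.5, 5 mM DTT) plus 0.01% Triton X-100. Cruzain 1.5 nM; substrate Z-FR-AMC 2 uM; 15 min compound preincubation at room temperature.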
Cruzain noTriton: cruzain (T. cruzi) inhibition without detergent; purified cruzain, Z-FR-AMC fluorescence, no detergent; Potency, µM, for the others: max response, negative = inhibition, usual class: inhibitors; actives 2.3% (n = 200,000); AID 1476;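 also: plate controls were enzyme without inhibitor for no effect and buffer without enzyme for full effect; nearly all actives have a fitted effect of over 40% in size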
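Purified cruzain at 1.5 nM, pre-incubated 15 min with compound at room temperature in 100 mM sodium acetate pH 5.5, 5 mM DTT, 0.00005% Triton X-100. Reaction started with 2 uM Z-FR-AMC; AMC fluorescence increase over 60 s gives rate.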
* marks the source's active call; other numbers are inactive results; ! = a repeat was not active. Shown are actives, neighbours in structure and some others; about 2.6% of the full set was active somewhere. Calls follow the shape of the dose curve; as a rule, active = well fitted curve in the direction sought with a large enough effect; inconclusive = small, poorly fitted or top-dose-only effect, or another doubt; inactive = no such curve, though single readings can be large; an effect the other way counts as inactive or inconclusive. Potency is read from the fitted curve at half-maximal effect.

Results for O=C(N/N=C/C(Br)=C/c1ccccc1)c1n[nH]c2c1CCC2 ?
Cruzain inh Det: -7%; Cruzain noTriton: 16µM*

How did O=C(N/N=C/c1ccccc1[N+](=O)[O-])c1ccc(COc2ccccc2-c2ccccc2)cc1 do in these assays?
Cruzain inh Det: -5%; Cruzain noTriton: 13µM*

What do the screens show for `CCc1ccc(Cn2c(CNS(=O)(=O)c3ccc(C)c(C)c3)nc3cccnc32)cc1`?
Cruzain inh Det: -6%; Cruzain noTriton: 19%

Results for O=C(Nc1nnc(COc2ccc(Cl)cc2)s1)c1ccc([N+](=O)[O-])cc1 ?
Cruzain inh Det: 4%; Cruzain noTriton: -9%

How did Nc1nc(Nc2ccc(Cl)cc2)nc2ccccc12 do in these assays?
Cruzain inh Det: 28µM*; Cruzain noTriton: 10µM*

How did O=C(COC(=O)c1cccs1)Nc1ccccc1 do in these assays?
Cruzain inh Det: 2%; Cruzain noTriton: -1%

Results for CC(C)C(=O)NCCc1nc2ccccc2n1CCOc1ccccc1 ?
Cruzain inh Det: -13%; Cruzain noTriton: 6%

Results for Nc1ccc(C(=O)n2c3ccccc3c3ccccc32)cc1 ?
Cruzain inh Det: -12%; Cruzain noTriton: 25µM*

What do the screens show for `COc1ccc(NC(=O)Nc2sc3nc4n(c(=O)c3c2C)CCC(C)CC4)cc1OC` (stereo not drawn)?
Cruzain inh Det: -3%; Cruzain noTriton: inconclusive

What do the screens show for `CCC1=C(c2ccc(C)cc2)S(=O)(=O)N=C1N1CCC(C(=O)Nc2ccccc2C(=O)OC)CC1`?
Cruzain inh Det: -4%; Cruzain noTriton: -7%

What do the screens show for `Oc1ccc(C2Nc3cccc4cccc(c34)N2)c(O)c1`?
Cruzain inh Det: inconclusive; Cruzain noTriton: 16µM*

How did Cc1ccc(Nc2sc(C(=O)c3ccccc3)c(N)c2C(=O)NC(C)C)cc1 do in these assays?
Cruzain inh Det: -3%; Cruzain noTriton: 9%

What do the screens show for `CNC(=S)N/N=C/c1cccc(OCc2ccccc2F)c1`?
Cruzain inh Det: -10%; Cruzain noTriton: inconclusive

How did COc1cccc(/C=N/NC(=O)c2ccc(CN3c4cccc5cccc(c45)S3(=O)=O)cc2)c1 do in these assays?
Cruzain inh Det: -6%; Cruzain noTriton: 20µM*

What do the screens show for `O=C(Nc1ccc(Cl)c(C(F)(F)F)c1)C(Cc1ccccc1)NS(=O)(=O)c1ccc(Br)s1` (stereo not drawn)?
Cruzain inh Det: 0%; Cruzain noTriton: 4µM*

How did CCOC(=O)c1cc(-c2ccccc2)n(CCCC(=O)Nc2ccc(C)c(Cl)c2)c1C do in these assays?
Cruzain inh Det: 0%; Cruzain noTriton: 0%

How did Cc1c(Cl)cnc(NC(=O)COC(=O)c2cc3c(s2)CCC(C)C3)c1Cl (stereo not drawn) do in these assays?
Cruzain inh Det: -1%; Cruzain noTriton: inconclusive

How did Cc1nc(SCC(=O)Nc2ccc3c(c2)OCO3)c(C#N)c2c1CCCC2 do in these assays?
Cruzain inh Det: -1%; Cruzain noTriton: -9%

Results for CCOC(=O)c1c(S(=O)(=O)NCC(=O)Nc2ccc(C)c(N(C)C)c2)c(C)n(C)c1C ?
Cruzain inh Det: 1%; Cruzain noTriton: 9%

What do the screens show for `CN(C)c1cc(-c2cccc(NS(C)(=O)=O)c2)ncn1`?
Cruzain inh Det: 13µM*; Cruzain noTriton: 16µM*

Results for CN(C)c1ccc(C(CNS(=O)(=O)c2ccccc2)N2CCc3ccccc32)cc1 (stereo not drawn) ?
Cruzain inh Det: -2%; Cruzain noTriton: 16µM*

Results for O=C(Nc1ccc(F)cc1)NC1CCCCC1 ?
Cruzain inh Det: 5%; Cruzain noTriton: 0%

What do the screens show for `COc1ccc(-c2cnnc(N/N=C/C(C)=C/c3ccccc3)n2)cc1`?
Cruzain inh Det: -4%; Cruzain noTriton: 10µM*

Results for Cc1ccccc1NS(=O)(=O)c1ccc2[nH]cc(C(=O)NCCc3ccccc3)c(=O)c2c1 ?
Cruzain inh Det: -8%; Cruzain noTriton: -11%

What do the screens show for `CCc1ccc(CN(C(=O)c2nc(SC)ncc2Cl)C2CCS(=O)(=O)C2)cc1` (stereo not drawn)?
Cruzain inh Det: -6%; Cruzain noTriton: -2%

Results for CCOc1ccc(S(=O)(=O)Nc2ccccc2C(=O)NCc2ccco2)cc1 ?
Cruzain inh Det: -12%; Cruzain noTriton: 6%

What do the screens show for `O=c1[nH]c(=O)n(-c2ccccc2)c(O)c1/C=C1/C(c2ccccc2)=Nc2ccccc21`?
Cruzain inh Det: -5%; Cruzain noTriton: -12%

Results for COc1cc2c(cc1OC)C(COc1cc(C)cc(C)c1)N(C(=O)COc1ccccc1)CC2 (stereo not drawn) ?
Cruzain inh Det: 0%; Cruzain noTriton: 3%

What do the screens show for `CC[n+]1c(/C=C/N(C)c2ccccc2)sc2ccc(Cl)cc21`?
Cruzain inh Det: -10%; Cruzain noTriton: -16%

What do the screens show for `COC(=O)c1c(SC)nc2ccccc2c1OCc1cccc(C)c1`?
Cruzain inh Det: -3%; Cruzain noTriton: -21%

What do the screens show for `COc1ccccc1-c1cn(S(=O)(=O)c2ccc(C)cc2)nc1N`?
Cruzain inh Det: -3%; Cruzain noTriton: 10µM*
